# Data from PubChem BioAssay (NCATS).
# Inconclusive results are not listed. Where a call stands in place of a potency, no number is given. Unmarked numbers belong to inactive results. Activity calls are given as the source filed them. Calls follow the shape of the dose curve; as a rule, active = well fitted curve in the direction sought with a large enough effect; inconclusive = small, poorly fitted or top-dose-only effect, or another doubt; inactive = no such curve, though single readings can be large; an effect the other way counts as inactive or inconclusive. Where a SMILES comes first, the peptide text is derived from it. The star is where a group is joined. AMC = Cc1cc(=O)oc2cc(N*)ccc12; Cbz = O=C(OCc1ccccc1)*
# Assays:
# CRL-7250 = normal cell line; assay: Cytotoxic Profiling of Annotated Libraries Using Quantitative High-Throughput Screening (AID 1296008); conditions: Five cell lines viability, CellTiter-Glo ATP luminescence, 48-72 h; max response: active compounds read low; also: nearly all actives have a fitted effect of over 60% in size; also: potency is read from the fitted curve at half-maximal effect
# Procedure, shortened: (§1)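 Compounds were pin-transferred onto cells and incubated 48 or 72 hr at 37 degree Celsius, 95% humidity. CellTiter-Glo was added, plates sat 10 min at room temperature, then ATP-coupled luminescence was imaged as the viability read-out.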
# HEK293 = assay: as above; conditions: Five cell lines viability, CellTiter-Glo ATP luminescence, 48-72 h; max response: active compounds read low
# Procedure, shortened: as §1
# HaCat [1] = assay: as above; conditions: Five cell lines viability, CellTiter-Glo ATP luminescence, 48-72 h; max response: active compounds read low
# Procedure, shortened: as §1
# KB-3-1 = assay: as above; conditions: Five cell lines viability, CellTiter-Glo ATP luminescence, 48-72 h; max response: active compounds read low
# Procedure, shortened: as §1
# NIH3T3 = assay: as above; conditions: Five cell lines viability, CellTiter-Glo ATP luminescence, 48-72 h; max response: active compounds read low
# Procedure, shortened: as §1
# HACAT [2] = assay: qHTS assay to identify novel small-molecules to repurpose for Merkel cell carcinoma treatment (AID 1296009); conditions: MCC and control cell lines, CellTiter-Glo viability, 72 h; at 44.8 µM (top of the series) unless noted; also: nearly all actives have a fitted effect of over 60% in size
# Procedure, shortened: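 qHTS format: cells treated with library compounds in DMSO across 8 (NPC) or 11 (MIPE) concentrations. Readout after 72 hr at 37 degree celsius was CellTiter-Glo luminescence.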
# C33A = assay: Primary qHTS to identify gynecologic anti-cancer compounds using libraries of approved drugs and bioactive compounds (AID 1345084); conditions: Gynecologic cancer cell panel viability, ATPlite luminescence, 48 h; series mostly up to 57.5 µM; also: nearly all actives have a fitted effect of over 55% in size
# Procedure, shortened: (§2)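 Five-point cytotoxicity, 48 h drug exposure at 37 C, 5% CO2, on cells seeded 16 h beforehand. ATP content read by ATPlite luminescence.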
# CAOV3 = assay: as above; conditions: Gynecologic cancer cell panel viability, ATPlite luminescence, 48 h; series mostly up to 57.5 µM
# Procedure, shortened: as §2
# CASKI = assay: as above; conditions: Gynecologic cancer cell panel viability, ATPlite luminescence, 48 h; series mostly up to 57.5 µM
# Procedure, shortened: as §2
# Es-2 = assay: as above; conditions: Gynecologic cancer cell panel viability, ATPlite luminescence, 48 h; series mostly up to 57.5 µM
# Procedure, shortened: as §2
# HeLa = assay: as above; conditions: Gynecologic cancer cell panel viability, ATPlite luminescence, 48 h; series mostly up to 57.5 µM
# Procedure, shortened: as §2
# Hek293T = assay: as above; conditions: Gynecologic cancer cell panel viability, ATPlite luminescence, 48 h, control line for the selectivity index; series mostly up to 57.5 µM
# Procedure, shortened: as §2
# JEG-3 = assay: as above; conditions: Gynecologic cancer cell panel viability, ATPlite luminescence, 48 h; series mostly up to 57.5 µM
# Procedure, shortened: as §2
Compound,max response (CRL-7250),max response (HEK293),outcome (HaCat [1]),max response (KB-3-1),max response (NIH3T3),outcome (HACAT [2]),Potency (C33A),Potency (CAOV3),outcome (CASKI),Potency (Es-2),Potency (HeLa),Potency (Hek293T),Potency (JEG-3),outcome (KB-3-1),Potency (HEK293),outcome (CRL-7250)
COc1ccc(/C=C/C(=O)N2CCCC2)cc1,1.09%,2.31%,inactive,2.27%,-2.69%,inactive,inactive,inactive,inactive,inactive,inactive,inactive,inactive,,,
CC1=C2C[C@H]3OC(=O)[C@H](O)[C@@]4(O)[C@@H](C)[C@@H](O)[C@H](O)C([C@@]2(C)[C@H](O)[C@@H](O)C1)[C@@]34C (some centres not stated),-2.09%,-1.6%,inactive,9.81%,2.2%,inactive,inactive,inactive,inactive,inactive,inactive,inactive,inactive,,,
COc1ccccc1Oc1c(NS(=O)(=O)c2ccc(C)cn2)nc(-c2ccncc2)nc1OC,3.94%,-4.09%,inactive,,0.566%,inactive,inactive,inactive,inactive,inactive,inactive,inactive,inactive,inactive,,
O=C(NC/C=C/CN1CCN(c2cccc(Cl)c2Cl)CC1)c1ccc(-c2ccccn2)cc1,-4.15%,,inactive,-2.38%,2.53%,inactive,inactive,inactive,inactive,inactive,inactive,inactive,inactive,,13 µM (active),
CC1(C)CC=C(C#Cc2ccccc2)c2cc(/C=C/c3ccc(C(=O)O)cc3)ccc21,-4.79%,1.6%,inactive,3.78%,-4.98%,inactive,inactive,inactive,inactive,inactive,inactive,inactive,inactive,,,
COc1ccc(/C=C/C(=O)O[C@@H]2[C@@H](O)[C@@H](O)[C@H](O[C@H]3[C@@H]4C=CO[C@@H](O[C@@H]5O[C@H](CO)[C@@H](O)[C@H](O)[C@H]5O)[C@@H]4[C@@]4(CO)O[C@@H]34)O[C@H]2C)cc1,-8.85%,-4.15%,inactive,1.26%,0.471%,inactive [at 17.4 µM],inactive,inactive,inactive,inactive,inactive,inactive,inactive,,,
CC(C)CC(=O)NCCn1cc(C(=O)O)c(=O)cc1C(O)c1ccccc1 (configuration not stated),,-11.3%,inactive,,3.17%,inactive,inactive,inactive,inactive,inactive,inactive,inactive,inactive,inactive,,inactive
OCC(O)C(c1c[nH]c2ccccc12)c1c[nH]c2ccccc12 (configuration not stated),,-8.71%,inactive,,1.42%,inactive,inactive,inactive,inactive,inactive,inactive,inactive,inactive,inactive,,inactive
C=C1CCC2C(C)(C)CC(O)CC2(C)C1CCC(C)CC(=O)O (configuration not stated),-5.49%,1.49%,inactive,-5.43%,-0.43%,inactive,inactive,inactive,inactive,inactive,inactive,inactive,inactive,,,
C=C1CC[C@@H]2[C@@](C)(CO[C@@H]3O[C@H](CO)[C@@H](O)[C@H](O)[C@H]3O)[C@H](O)CC[C@@]2(C)[C@@H]1CC/C(C)=C/CO[C@@H]1O[C@H](CO)[C@@H](O)[C@H](O)[C@H]1O,,-9.45%,inactive,-3.96%,-12.7%,inactive [at 17.4 µM],inactive,inactive,inactive,inactive,inactive,inactive,inactive,,,inactive
C=C(C)C1Cc2c(ccc3c2OCC(c2ccc(O)cc2O)C3)O1 (configuration not stated),-23.3%,-18.8%,inactive,-21.6%,-8.17%,inactive,inactive,inactive,inactive,inactive,inactive,inactive,inactive,,,
COc1cccc(Cn2ncc3c4sc(S(C)=O)cc4n(C)c3c2=O)c1 (configuration not stated),2.15%,-7.28%,inactive,,2.83%,inactive,inactive,inactive,inactive,inactive,inactive,inactive,inactive,inactive,,
Cc1cc(=O)oc2cc(NC(=O)[C@H](CCC(=O)O)NC(=O)[C@H](CC(C)C)NC(=O)[C@H](CC(C)C)NC(=O)OCc3ccccc3)ccc12 (Cbz-Leu-Leu-Glu-{AMC}),-3.16%,-3.22%,inactive,3.3%,-20.3%,inactive,inactive,inactive,inactive,inactive,inactive,inactive,inactive,,,
Cc1ncc(NC(=O)c2ccc(CN3CCN(C)CC3)c(C(F)(F)F)c2)cc1Nc1nccc(-c2cccnc2)n1,-2.29%,,inactive,8.35%,1.55%,inactive,inactive,inactive,inactive,inactive,inactive,inactive,inactive,,16.4 µM (active),
COc1c(C)c(OCC=C(C)C)cc2c1COC2=O,-4.58%,3.79%,inactive,4.15%,2.66%,inactive,inactive,inactive,inactive,inactive,inactive,inactive,inactive,,,
CC1=CC(=O)CC(C)(C)C1CO[C@@H]1O[C@H](CO)[C@@H](O)[C@H](O)[C@H]1O (some centres not stated),-5.79%,-1.36%,inactive,7.69%,-1.71%,inactive,inactive,inactive,inactive,inactive,inactive,inactive,inactive,,,
OC[C@H]1O[C@@H](O[C@H]2[C@H](O)[C@@H](CO)O[C@@H](OCc3ccccc3)[C@@H]2O[C@@H]2OC[C@](O)(CO)[C@H]2O)[C@H](O)[C@@H](O)[C@@H]1O,-8.44%,-1.87%,inactive,7.58%,1.27%,inactive [at 17.4 µM],inactive,inactive,inactive,inactive,inactive,inactive,inactive,,,
CNc1nc(Nc2cn(C(C)(C)C#N)nc2C)ncc1C(F)(F)F,0.355%,-5.29%,inactive,6.02%,-4.77%,inactive,inactive,inactive,inactive,inactive,inactive,inactive,inactive,,,
O=C(N[C@@H]1CC[C@@H](c2cccc(F)c2F)CN(CC(F)(F)F)C1=O)N1CCC(n2c(=O)[nH]c3ncccc32)CC1,-4.99%,,inactive,,-12.6%,inactive,inactive,inactive,inactive,inactive,inactive,inactive,inactive,inactive,16.4 µM (active),
CS(=O)(=O)c1ccccc1N1CCN(c2nc3c(c(=O)[nH]2)CSCC3)CC1,0.787%,1.58%,inactive,-11.7%,-5.12%,inactive,inactive,inactive,inactive,inactive,inactive,inactive,inactive,,,
C=C(COC(=O)C(C)C)C1Oc2cc(C(C)=O)ccc2C1OC(=O)C(C)C (configuration not stated),-10.7%,1.24%,inactive,4.68%,0.455%,inactive,inactive,inactive,inactive,inactive,inactive,inactive,inactive,,,
CC1(C)C[C@H]2C=C(C=O)[C@]3(C(=O)O)C[C@]3(C)[C@H]2C1,-0.156%,-14%,inactive,6.21%,0.712%,inactive,inactive,inactive,inactive,,inactive,inactive,inactive,,,
Cc1cc(C(=O)N2Cc3cnn(C)c3Nc3ccccc32)ccc1CNC(=O)N1CCN(Cc2cc(O)cc(O)c2)CC1,,-0.745%,inactive,,-0.633%,inactive,inactive,inactive,inactive,inactive,inactive,inactive,inactive,inactive,,inactive
C/C=C1\[C@H](O[C@@H]2O[C@H](CO)[C@@H](O)[C@H](O)[C@H]2O)OC=C(C(=O)OCCc2ccc(O)cc2)[C@H]1CC(=O)OCCc1ccc(O)cc1,0.139%,-2.9%,inactive,-0.75%,-3.77%,inactive [at 17.4 µM],inactive,inactive,,inactive,inactive,inactive,,,,
C[C@H](/C=C/[C@@]1(O)[C@H](C)CC(=O)CC1(C)C)O[C@@H]1O[C@H](CO[C@@H]2OC[C@@H](O)[C@H](O)[C@H]2O)[C@@H](O)[C@H](O)[C@H]1O,,-7.74%,inactive,,-1.42%,inactive [at 17.4 µM],inactive,inactive,inactive,inactive,inactive,inactive,inactive,inactive,,inactive
